Bioassay records: PubChem, DiRusso Lab, Biochemistry Department, University of Nebraska
Only a selection was taken, and hits are over-represented in it overall.
Chlamy TAG – increases triacylglycerol in Chlamydomonas reinhardtii; actives 0.84% (n = 44,000); Chlamydomonas reinhardtii TAG, Nile Red fluorescence, 72 h; calls only at 10 µM (by protocol); AID 1159537; call rule not given here;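 further: hits raise Nile Red signal meaning more stored TAG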
Numbers without * were called inactive.

Results for CC1CCCCN1S(=O)(=O)c1ccc(C(=O)Nc2ccc([N+](=O)[O-])cc2)cc1 (stereo not given) ?
Chlamy TAG: inactive

What do the screens show for `COc1cc(C)c(CN2CCCCC2)cc1C`?
Chlamy TAG: inactive

Results for O=C(COc1ccc([N+](=O)[O-])cc1)Nc1ccc(NC(=O)c2cccc(Cl)c2)cc1 ?
Chlamy TAG: inactive

What do the screens show for `O=[N+]([O-])c1ccccc1CN1CCC(N2CCCCC2)CC1`?
Chlamy TAG: inactive

How did Cc1cc(C)c2c(N)[nH]nc2n1 do in these assays?
Chlamy TAG: inactive

How did COc1ccc(CCNc2ccc(Cl)cn2)cc1OC do in these assays?
Chlamy TAG: inactive

What do the screens show for `Cc1cc(C(C)(C)C)ccc1OCCN1CCOCC1`?
Chlamy TAG: inactive

How did CSCCC(C(=O)N1CCCCC1)N1C(=O)c2cc(Cl)c(Cl)cc2C1=O (stereo not given) do in these assays?
Chlamy TAG: inactive

What do the screens show for `O=C(Nc1ccc2c(c1)OCO2)c1cccc([N+](=O)[O-])c1`?
Chlamy TAG: inactive

Results for OC1CCN(CC2CC3C=CC2C3)CC1 (stereo not given) ?
Chlamy TAG: inactive

How did CC(NCC(O)COc1ccc(Br)cc1)c1ccccc1 (stereo not given) do in these assays?
Chlamy TAG: inactive

What do the screens show for `CCC(C)c1ccccc1OCCNC(C)C` (stereo not given)?
Chlamy TAG: inactive

What do the screens show for `O=[N+]([O-])c1ccc(CN2CCc3ccccc3C2)cc1`?
Chlamy TAG: active

What do the screens show for `Cc1ccc(-c2csc(C(C#N)=Cc3ccc(Br)o3)n2)c(C)c1`?
Chlamy TAG: inactive

What do the screens show for `CN1CCCN(Cc2ccco2)CC1`?
Chlamy TAG: inactive

What do the screens show for `O=[N+]([O-])c1ccccc1S(=O)(=O)N1CCN(Cc2ccccn2)CC1`?
Chlamy TAG: inactive

What do the screens show for `CC(=O)N(C1=C(N(C)C)C(=O)c2ccccc2C1=O)c1cccc(Cl)c1`?
Chlamy TAG: inactive

How did Brc1ccc(C2=CSC3=NCCN23)cc1 do in these assays?
Chlamy TAG: inactive

Results for COc1ccc(CN2CCN(Cc3ccc(SC)cc3)CC2)c(OC)c1OC ?
Chlamy TAG: inactive

How did C1=CC2CC1CC2CN1CCN(Cc2ccncc2)CC1 (stereo not given) do in these assays?
Chlamy TAG: inactive

What do the screens show for `O=C(Nc1cccc(Cl)c1)N1CCN(c2ccccc2F)CC1`?
Chlamy TAG: inactive

What do the screens show for `COc1ccc(CC(=O)Nc2ccc(Br)cc2F)cc1OC`?
Chlamy TAG: inactive

How did COc1cc(Cl)c(C)cc1NC(=O)COc1ccc([N+](=O)[O-])cc1 do in these assays?
Chlamy TAG: inactive

How did CCc1nc2c(C)cc(C)cc2c(N)c1C do in these assays?
Chlamy TAG: inactive

How did O=C(Nc1scc(-c2cccs2)c1C(=O)O)c1cccs1 do in these assays?
Chlamy TAG: inactive

Results for Cc1cccc(N2CCN(C(=O)CC(C)c3ccccc3)CC2)c1C (stereo not given) ?
Chlamy TAG: inactive

Results for OC(COc1ccc(Br)cc1)CN1CCOCC1 (stereo not given) ?
Chlamy TAG: inactive

What do the screens show for `Cc1cc(NCc2ccccc2)nc(N2CCOCC2)n1`?
Chlamy TAG: active

Results for Cc1ccc(NC(=O)C2CC=CCC2C(=O)O)c(Br)c1 (stereo not given) ?
Chlamy TAG: inactive

Results for Cc1cc(C=O)c(C)n1-c1ccc(Br)cc1F ?
Chlamy TAG: active

Results for COc1cc2c(cc1OC)CN(Cc1ccc([N+](=O)[O-])cc1)CC2 ?
Chlamy TAG: inactive

Results for COc1cc(C)c(CN2CCC(N3CCCCC3)CC2)cc1C ?
Chlamy TAG: inactive

Results for C=CCc1cc(C)ccc1OCCOCCN1CCOCC1 ?
Chlamy TAG: inactive

Results for CN1CCCN(Cc2ccc(-c3ccccc3[N+](=O)[O-])o2)CC1 ?
Chlamy TAG: inactive

What do the screens show for `O=C(Nc1ccc(F)c(F)c1)c1ccc2c(c1)OCO2`?
Chlamy TAG: inactive

Results for COc1ccc(CNCc2ccc(C)cc2)c(OC)c1 ?
Chlamy TAG: active

How did Clc1cccc(N2CCN(Cc3ccsc3)CC2)c1 do in these assays?
Chlamy TAG: active

What do the screens show for `O=[N+]([O-])c1ccc(N2CCN(S(=O)(=O)c3ccccc3)CC2)cc1SCc1ccco1`?
Chlamy TAG: inactive

What do the screens show for `Cc1ccc(OCC(=O)Nc2cccc(-c3nnc(-c4ccco4)o3)c2)cc1C`?
Chlamy TAG: inactive

How did O=C(Cc1ccc(Br)cc1)Nc1ccc(S(=O)(=O)Nc2nccs2)cc1 do in these assays?
Chlamy TAG: inactive

Results for O=C(O)CCSCC(=O)c1ccc(NS(=O)(=O)c2ccccc2)cc1 ?
Chlamy TAG: active

What do the screens show for `Cc1cc(C=O)c(C)n1-c1ccc(O)cc1`?
Chlamy TAG: inactive

What do the screens show for `Cc1ccc(C(C)C)cc1OCCCN1CCNCC1`?
Chlamy TAG: inactive
